From PubChem BioAssay
Values without a mark were called inactive. Activity calls are given as the source filed them. No stated cut-off is given here; in the data, active means inhibition above about 44%; inactive means the rest.

target: Steroidogenic factor 1 (Homo sapiens) (UniProt Q13285); assay: SF1 (NR5A1) inverse agonists, counter-screen for LRH-1 inverse agonist project, cell-based, luminescence, high throughput (AID 651614); details: cell-based SF1 luciferase reporter, at 3.6 µM, stronger effect = higher value;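 further: cells cotransfected with StAR promoter reporter and SF1 expression vector; 0% = vehicle on cells with receptor and 100% = vehicle on cells lacking receptor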
Sequence (Q13285 whole entry, looked up): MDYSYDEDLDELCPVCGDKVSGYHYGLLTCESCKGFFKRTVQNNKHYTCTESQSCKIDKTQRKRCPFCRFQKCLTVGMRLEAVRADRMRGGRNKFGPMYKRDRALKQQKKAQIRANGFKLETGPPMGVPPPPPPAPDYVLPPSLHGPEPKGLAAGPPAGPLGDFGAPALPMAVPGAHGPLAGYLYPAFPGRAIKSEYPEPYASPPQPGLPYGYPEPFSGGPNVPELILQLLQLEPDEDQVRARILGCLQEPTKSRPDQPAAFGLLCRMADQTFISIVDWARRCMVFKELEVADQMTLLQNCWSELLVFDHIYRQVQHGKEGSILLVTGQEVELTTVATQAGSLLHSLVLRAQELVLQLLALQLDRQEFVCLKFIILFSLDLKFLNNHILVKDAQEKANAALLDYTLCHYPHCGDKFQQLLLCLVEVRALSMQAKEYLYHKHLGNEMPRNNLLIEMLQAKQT

Row | SMILES | inhibition
1 | Cc1c(C)c2ccc(OCC(=O)N3CCN(C(=O)C4COc5ccccc5O4)CC3)cc2oc1=O (stereo not given) | 59.1% (active)
2 | Cc1ccc(C)c(NC(=O)CSc2nnc(-c3ccccc3)n2N)c1 | 44.7% (active)
3 | CC[C@H](CO)Nc1nc(Nc2cccc(Cl)c2)c2ncn(C(C)C)c2n1 | 38.4%
4 | NC(=S)N/N=C/c1ccc(-n2nncc2-c2ccc(Cl)cc2)cc1 | 56.4% (active)
5 | COC(=O)CC1(C(=O)OC)Oc2ccc(Br)cc2C(=O)N1c1cc(Cl)c(Cl)cc1Cl (stereo not given) | 48.2% (active)
6 | CCCC(=O)Nc1sc2c(c1C(=O)Nc1ccccn1)CCCC2 | 53.8% (active)
7 | Cc1c(Cl)cccc1NC(=O)CSc1sc2c(O)cc(=O)[nH]c2c1C#N | 29.2%
8 | COc1ccc(-c2ccc(C(=O)NCc3ccncc3)c3occc23)c(C)c1 | 70.1% (active)
9 | CCc1ccc2oc(C(=O)NCc3ccncc3)c(C)c2c1 | 61% (active)
10 | O=[N+]([O-])c1cnccc1Nc1ccc(Cl)cc1 | 60.5% (active)
11 | O=C(Nc1cc(C(F)(F)F)cc(C(F)(F)F)c1)O[C@@H]1c2ccccc2[C@@H]2Cc3csc[n+]3[C@H]12 | 58.4% (active)
12 | O=C(c1ccccc1)N(NC(=O)C(O)(c1ccccc1)c1ccccc1)c1cccc(F)c1 | 53% (active)
13 | Clc1ccccc1-c1nnc2sc(-c3ccncc3)nn12 | 50.9% (active)
14 | Cc1ccc[n+](CC(=O)Nc2ccc([N+](=O)[O-])cc2)c1 | 57% (active)
15 | Oc1ccccc1-c1nc(NCC2CCCO2)c2ccccc2n1 (stereo not given) | 58% (active)
16 | O=C(CN(Cc1ccccc1)C(=O)CCl)c1cccc(Br)c1 | 51.8% (active)
17 | O=C(NCc1cccnc1)c1cccc2c1C(=O)N(C1CCCCC1)C2 | 51.5% (active)
18 | O=C(Nc1ccc(Cc2ccncc2)cc1)c1cc(F)c(F)cc1Cl | 37.9%
19 | COc1ccc(C2=CC(=O)CC(C)(C)C2)cc1OC | 51.9% (active)
20 | CCn1c2ccccc2c2cc(/C=N/n3cnnc3)ccc21 | 19.8%

Row | SMILES | inhibition
21 | O=C(Cc1c(F)cccc1Cl)Nc1ccncc1 | 43.5% (active)
22 | COc1ccccc1NC(=O)c1ccc(NC(=O)COC(=O)C(C)C)cc1 | 55.7% (active)
23 | Cc1ccc(NC(=O)CSc2sc3c(O)cc(=O)[nH]c3c2C#N)c(F)c1 | 41.9%
24 | O=C1C(Cl)=C(N2CCOCC2)C(=O)N1c1ccc(Br)cc1 | 50.8% (active)
25 | Cc1ccc2c(c1)Oc1ccc(NC(=O)CCl)cc1C(=O)N2 | 75.6% (active)
26 | Cc1cccc(NC(=O)CSc2nnc([C@@H]3CCCN3C(=O)OC(C)(C)C)o2)c1C | 73.5% (active)
27 | CCc1cc(=O)oc2c(C)c(OCC(=O)NCCCN3CCOCC3)ccc12 | 42.6%
28 | O=C1C(=C(I)I)c2ccccc2-c2ccccc21 | -21.6%
29 | CS(=O)(=O)N1CCCC(c2nc(-c3ccc(S(=O)(=O)NCc4ccccc4)cc3)no2)C1 (stereo not given) | 52.7% (active)
30 | Cc1ccc(Cl)cc1N1CCN(C(=O)C(C)n2ncn3cccc3c2=O)CC1 (stereo not given) | 41.2%
31 | Cc1sc2ncnc(NCCc3ccc(S(N)(=O)=O)cc3)c2c1C | 54.6% (active)
32 | CCOC(=O)N1CCc2cc(OC)c(OC)c3c2c1cc1cc(OC)c(OC)cc13 | 67.3% (active)
33 | S=C1Cc2ccccc2N1 | 79.5% (active)
34 | CCC1(C)OC(=O)N2CCc3c(C)[nH]c4c(C)ccc(c34)C21C (stereo not given) | 44.9% (active)
35 | COc1ccccc1Cc1c(-c2ccc(OC)c(OC)c2)nc2c3ccccc3ccn12 | 32%
36 | O=[N+]([O-])c1ccc(N2CCCC2)nc1N1CCCC1 | 56.1% (active)
37 | O=C(Nc1cc(Cl)ccc1-n1cncn1)c1ccc([N+](=O)[O-])s1 | 69.2% (active)
38 | Oc1ccc2ccccc2c1C=NCc1ccccc1 | 16.9%
39 | O=C(CN1C(=O)NC2(CCCC2)C1=O)NCCc1ccc(F)cc1 | 40.8%
40 | Cc1onc(NC(=O)c2ccc([N+](=O)[O-])o2)c1Br | 58.4% (active)
